AmpC detergent: inhibitors of E. coli AmpC beta-lactamase with detergent; AmpC hydrolysis of nitrocefin, absorbance 480 nm, 0.01% Triton; hit rate 0.041% among 370,000; Potency, µM (doses to about 114 µM), for the others: at the highest dose activity change, negative = inhibition, hits mostly inhibitors;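 further: potency means the concentration at half of the fitted maximal effect; 0% = no-compound wells and -100% = no-enzyme wells; nearly all actives have a fitted effect of over 25% in size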
Target sequence (P00811 whole entry, looked up): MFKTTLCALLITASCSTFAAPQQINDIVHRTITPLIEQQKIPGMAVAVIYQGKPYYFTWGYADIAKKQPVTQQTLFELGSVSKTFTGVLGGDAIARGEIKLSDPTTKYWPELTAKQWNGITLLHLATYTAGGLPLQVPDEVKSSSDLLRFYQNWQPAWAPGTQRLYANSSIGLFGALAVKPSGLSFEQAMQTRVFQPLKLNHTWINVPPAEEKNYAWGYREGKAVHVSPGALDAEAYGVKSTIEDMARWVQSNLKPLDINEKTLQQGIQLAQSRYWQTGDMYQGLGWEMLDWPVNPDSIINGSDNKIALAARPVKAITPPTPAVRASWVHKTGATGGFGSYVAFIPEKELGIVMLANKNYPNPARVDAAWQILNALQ
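AmpC (5.3 nM in the dispensed reagent) in 20 mM phosphate pH 7.0 with 0.01% (detergent screen) or 0.0001% Triton X-100 was preincubated with compounds for 15 min at room temperature. Nitrocefin was then added from an 800 uM solution, and hydrolysis was followed at 480 nm.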
Cycloheximide cs: counter-screen hit for Shiga toxin inhibitors, cycloheximide | hit rate 12% among 300,000 | cell reporter, cycloheximide protein synthesis inhibition counterscreen | max response, %; in the data active means max response mostly above about 13%, no sharp cut-off; inactive means mostly below about 14%; further: read at 38.3 µM for the half of the compounds with a filed dose; 0% is about no effect
Shiga toxin inh: inhibitors of Shiga toxin in Vero cells. inhibition, % at 38.7 µM. hit rate 9.2% among 290,000. Vero cells, Shiga toxin protein synthesis inhibition reporter; in the data active means inhibition mostly above about 28%, no sharp cut-off; inactive means mostly below about 43%; further: 0% is about no effect
NS1 function inh: influenza NS1 inhibition; Potency, µM (titrated, usually from 46.1 µM), without a hit: at the top dose activity, positive = more growth; hit rate 0.4% among 270,000; AID 2326; calls by dose curve; further: potency means the concentration at half of the fitted maximal effect; actives are rising curves; nearly all actives have a fitted effect of over 50% in size
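Recovery from NS1-induced slow growth read by OD600 in budding yeast switched to galactose assay medium (pH 6.0, -URA) at 1:100 dilution. Compound 23 nl per well; the matching strain lacking NS1 serves as control.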
AmpC no deterg: AmpC beta-lactamase inhibition without detergent | hit rate 0.52% among 330,000 | Potency, µM (doses to about 57.1 µM), for inactives: at the top dose activity change, negative = inhibition, most hits filed as inhibitors | AmpC nitrocefin hydrolysis, absorbance 480 nm, 0.0001% Triton;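 further: potency means the concentration at half of the fitted maximal effect; plate controls were no compound for no effect and no enzyme for full effect; nearly all actives have a fitted effect of over 20% in size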
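20 mM phosphate pH 7.0 + 0.01% (detergent screen) or 0.0001% Triton X-100; 5.3 nM AmpC reagent; cpd preinc 15 min RT; nitrocefin (800 uM stock) to start; A480 q20 s × 4 min; Activity was normalised to no-enzyme and no-compound control wells.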
* marks the source's active call; other numbers are inactive results; ? = inconclusive; . = no result shown; [ ] = another dose, or the depositor's remark. The sample as a whole holds a higher share of hits than the screen did. Unless noted, the call rests on the fitted dose curve; in most records, active means well fitted curve in the direction sought with a large enough effect; inconclusive means small, poorly fitted or top-dose-only effect, or another doubt; inactive means no such curve, though single readings can be large; an effect the other way counts as inactive or inconclusive.

SMILES | AmpC detergent | Cycloheximide cs | Shiga toxin inh | NS1 function inh | AmpC no deterg
O=C(NC1CC1)C(=O)c1c(-c2ccccc2)[nH]c2ccccc12 | ? | -4 | -19 | 7% | -14%
O=C(CCSCc1ccccc1F)N1CCN(c2ccc(F)cc2)CC1 | 5% | . | . | . | .
CCN(CC)C(=O)C1=C(C)Nc2nc3ccccc3n2C1c1ccc(Cl)cc1 (stereo not drawn) | 18% | . | . | . | .
Cc1ccc(-c2ccc(/C=N/NC(=O)CN3CCCC3)o2)cc1Cl | 5% | 32 | 24 | 1% | 9%
CC1Cc2ccccc2N1C(=O)CCn1c(=O)sc2ccccc21 (stereo not drawn) | 4% | 12* | 59 | -11% | -26%
N/C(Cc1ccc(Cl)cc1)=N\OC(=O)c1cccc2ccccc12 | -10% | 23* | 37 | -196% | -20%
CC(C)c1onc(C(=O)NCc2ccccn2)c1[N+](=O)[O-] | 2% | 10 | -4 | . | -8%
O=C(CN1C(=O)c2ccccc2S1(=O)=O)NCCSCc1c(F)cccc1Cl | -11% | -1 | -18 | -5% | -9%
CS(=O)(=O)c1ccc2sc(NC(=O)c3cc4ccccc4o3)nc2c1 | 1% | -2 | 3 | -2% | -12%
CCc1ccc(-c2nn(-c3ccc(OC)cc3)c3c2cnc2ccc(OC)cc23)cc1 | 1% | . | . | . | .
Cc1cccc(-c2nc(C#N)c(NC3CCCCC3)o2)c1 | -10% | 50* | 168* | -7% | -16%
CCCN(C(=O)c1cc2ccc3cccnc3c2[nH]1)c1ccc(F)cc1 | 20% | . | . | . | .
NC(=O)c1ccsc1NC(=O)c1ccc2c(c1)CCCC2 | -12% | 51* | 59* | -51% | -25%
Cc1nn(C)c2c1c(-c1ccccc1)cc(=O)n2Cc1ccc(Cl)cc1 | 0% | . | . | . | .
CCN1C(=O)[C@H]2[C@@H](c3ccc(-c4ccc(OC)cc4)cc3)N3CCC[C@@]3(C(=O)OC)[C@H]2C1=O | ? | . | . | . | 155%
CCC1CCCCN1CCCNC(=O)Cn1ncn2nc(-c3ccc(OC)cc3)cc2c1=O (stereo not drawn) | -13% | 29* | 55* | -2% | 11%
CCOC(=O)c1ccc(S(=O)(=O)Nc2cc(S(=O)(=O)Nc3ccc(OC)cc3)ccc2O)cc1 | . | . | . | . | -23%
Cc1ccc(-c2nn(-c3cccc(F)c3)cc2CNCc2cccnc2)o1 | -4% | 10* | 27 | 1% | 65%
Cc1nc(-c2ccc(C(=O)N3CCCC3)cc2)cs1 | 5% | 37* | 132* | . | -8%
CSc1ncc(C(=O)Nc2cc(C)cc(C)c2)c(-c2ccccc2)n1 | 0% | . | . | . | .
Nc1nn2cc(-c3ccc(Br)cc3)nc2c2ccccc12 | -2% | 62* | 125* | -67% | -25%
CCN(CC)S(=O)(=O)c1ccc(C)c(NC(=O)/C=C/c2cccs2)c1 | ? | -2 | -6 | -40% | -24%
CCc1ccc(CN(Cc2ccco2)c2cnc(S(C)(=O)=O)nc2C(=O)Nc2ccccc2Cl)cc1 | 10% | . | . | . | .
Cc1cccc(C)c1NC(=O)Cn1nc(C)c2sc3ccccc3c2c1=O | 2% | . | . | . | .
O=C(COc1ccccc1)OCC(=O)c1ccc(O)cc1O | 2% | . | . | . | -22%
SMILES | AmpC detergent | Cycloheximide cs | Shiga toxin inh | NS1 function inh | AmpC no deterg
COc1cccc(NC2SC(=O)N(c3ccccc3)C2=O)c1 (stereo not drawn) | -4% | 43* | 61* | 14% | -29%
Cc1ccc(-c2cc(N)n(-c3ccc(F)cc3)n2)cc1 | 0% | 49* | 67* | 12% | -29%
CC(C)NC(=O)CC(=O)NN=C1CCCCC1 | 2% | -7 | 13 | -4% | -15%
O=C(NC1CCCCC1)N(Cc1nc2ccccc2c(=O)[nH]1)C1CCCCC1 | -14% | 25* | 65* | -50% | -10%
COc1ccc(/C=N/n2nnnc2N)c(OC)c1 | 3% | 23* | 28* | -2% | -11%
COCC1CCCCN1C(=O)c1ccc(OC)c(OC2CCN(C(C)C)CC2)c1 (stereo not drawn) | -5% | 57* | 93* | -9% | -4%
COc1ccc(/C=C/c2nnc(NC(=O)CSc3ccc(C)cc3)s2)cc1 | 9% | 15* | 94* | -36% | -39%
CCc1ccc(-c2nn(Cc3ccccc3)cc2C=O)cc1 | ? | 50* | 90* | . | -2%[11.4 µM]
C/C(=N/O)c1cccc(N2Cc3ccccc3C2)c1 | -4% | 18* | 51* | 9% | -27%
CCC(C)NC(=O)Cn1c(COc2ccc(Cl)cc2Cl)nc2ccccc21 (stereo not drawn) | -4% | 33* | 39* | -1% | -24%
Cc1noc(C)c1COc1cccc(C(=O)Nc2ccc(Br)cc2F)c1 | . | . | . | . | -8%
Cc1ccc2nc(-c3cc(N)cc(N)c3)oc2c1 | -3% | 17* | 36 | 10% | 6%
Cn1cccc1-c1cc2n(n1)CCC(=O)N2CC(=O)Nc1ccc(F)cc1Cl | -1% | . | . | . | .
CC(C)Oc1cccc(C(=O)Nc2ccc(Br)cc2F)c1 | -5% | 65* | 107* | -6% | -14%
CC(C)c1nc2cc(C(=O)N3CCN(c4cnccn4)CC3)ccc2o1 | -5% | 27* | 51 | 4% | -6%
COc1cccc(C(=O)NNC(=S)NC2CCCCC2)c1 | -17% | 42* | 47* | 0% | -20%
Cn1cc(S(=O)(=O)N2CCN(c3cccc(Cl)c3)CC2)c(=O)n(C)c1=O | 9% | -2 | 9 | -1% | 41%
CCOC(=O)CSc1nnc(CSc2nc3sc4c(c3c(=O)[nH]2)CCCC4)n1-c1ccccc1 | -12% | 2 | -11 | ? | -2%
CCOc1ccc(/C=N/Nc2ccccn2)cc1 | 9% | 34* | 70* | . | -25%
CC1CCCCC1NC(=S)Nc1ccc(SC(F)F)cc1 (stereo not drawn) | -11% | 35* | 75* | -140% | -46%
COc1ccc(-c2nc3n(c(=O)c2C#N)CCCS3)cc1 | ? | 15* | 0 | -51% | -1%
Cc1ccc(-c2nn(-c3ccccc3)cc2CO)o1 | -3% | 34* | 85* | -13% | -7%
CN(C(=O)c1ccc(F)cc1)c1ccc(OCC(=O)Nc2ccccc2C(=O)O)cc1 | . | . | . | . | -25%
CCCCCCCCCCCCCCCCCCCCCCO | . | -3 | -10 | . | .
O=C(NNC(=O)c1ccc(O)cc1O)c1ccc(Cl)cc1 | 3% | 7 | 43 | 9% | -10%
SMILES | AmpC detergent | Cycloheximide cs | Shiga toxin inh | NS1 function inh | AmpC no deterg
Cc1ccc(OCc2ccc(-c3nc(C#N)c(N4CCC(C)CC4)o3)o2)cc1 | 26% | . | . | . | .
CCOC(=O)c1[nH]c2c(c1Cc1ccccc1)C(=O)CC(c1ccccc1)C2 (stereo not drawn) | -2% | . | . | . | .
Nc1ncc(S(=O)(=O)NCc2ccc(Cl)cc2)cn1 | -2% | . | . | . | .
COC(=O)C1(CC2CC(c3ccc(Cl)cc3)=NO2)CCN(C(=O)OC(C)(C)C)CC1 (stereo not drawn) | ? | . | . | . | 1%
COc1cc(SC)ccc1C(=O)OCC(=O)NC1CC1 | -2% | 26* | 48 | 4% | -9%
CCOC(=O)CCCc1ccc(/C(C)=N/NC(N)=S)cc1 | -7% | 15* | 25 | -53% | -35%
OCC1C2c3ccccc3C(c3ccccc32)C1CO (stereo not drawn) | 3% | -4 | -4 | 4% | -9%
O=C(N/N=C/c1ccc2cccnc2c1)c1nc2ccccc2c(=O)[nH]1 | 2% | 30* | 35* | -3% | -11%
Cc1cccc(C(=O)NCC(=O)NCCCSc2ccccc2)c1 | -14% | . | . | . | -11%
